Measurements as given in PubChem BioAssay (Tox21).
A number with no mark means an inactive call. Inconclusive results are not listed. Where a call stands in place of a potency, no number is given. The source made the active and inactive calls. Calls come from the whole dose curve; as a rule, active = well fitted curve in the direction sought with a large enough effect in the repeat runs; inconclusive = weak or mixed curves; inactive = no such curve, though single readings can be large; an effect the other way counts as inactive or inconclusive. Where a SMILES comes first, the peptide text is derived from it. [ ]: non-standard residue; d: D form. pGlu = O=C1CC[C@@H](C(=O)O)N1

experiment: qHTS RealTime-Glo MT Cell Viability Assay in HEK293 cells - 32 hour (AID 1224868); settings: RealTime-Glo luminescence; series mostly up to 76.8 µM; note: potency is the fitted concentration of half-maximal effect; for activity change, negative = cytotoxic: top concentration of the series differs between compounds
Procedure, shortened: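 Tox21 10K qHTS, HEK293, 600 cells/well, RealTime-Glo reagent co-dispensed with cells; 5 h preincubation, compound by pintool, 37 C, luminescence at 0–40 h.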
Note: nearly all actives have a fitted effect of over 50% in size.

| SMILES | Potency | activity change, negative = cytotoxic |
| --- | --- | --- |
| O=S(=O)(O)c1cc(O)c(O)c(S(=O)(=O)O)c1 | inactive | – |
| CCC1C(=O)OCC1Cc1cncn1C (stereo not given) | inactive | – |
| C[C@H]1[C@H](NC(=O)/C(=N/OC(C)(C)C(=O)O)c2csc(N)n2)C(=O)N1S(=O)(=O)O (stereo in doubt) | inactive | – |
| Nc1ccn([C@@H]2O[C@H](CO)[C@@H](O)C2O)c(=O)n1 (stereo not given in full) | inactive | – |
| CC1=NN(c2cc(S(=O)(=O)O)ccc2Cl)C(=O)C1N=Nc1ccccc1 (stereo not given) | inactive | – |
| O=S(=O)(O)c1cccc(S(=O)(=O)O)c1 | inactive | – |
| CCN[C@H]1C[C@H](C)S(=O)(=O)c2sc(S(N)(=O)=O)cc21 | inactive | – |
| NCCCC(N)(C(=O)O)C(F)F (stereo not given) | inactive | – |
| CCC(C(=O)NC(=O)NC(C)=O)c1ccccc1 (stereo not given) | inactive | – |
| CC(C)NNC(=O)c1ccncc1 | inactive | – |
| NCCCC[C@H](N[C@@H](CCc1ccccc1)C(=O)O)C(=O)N1CCC[C@H]1C(=O)O | inactive | – |
| CC1=CC(=O)[C@H]2C[C@@H]1C2(C)C | inactive | – |
| CN(C)C(=O)Oc1cccc([N+](C)(C)C)c1 | inactive | – |
| CC[C@H]1OC(=O)[C@H](C)[C@@H](O[C@H]2C[C@@](C)(OC)[C@@H](O)[C@H](C)O2)[C@H](C)[C@@H](O[C@@H]2O[C@H](C)C[C@H](N(C)C)[C@H]2O)[C@](C)(OC)C[C@@H](C)C(=O)[C@H](C)[C@@H](O)[C@]1(C)O | inactive | – |
| COC(=O)C1=C(C)NC(C)=C(C(=O)OC(C)C)C1c1cccc2nonc12 (stereo not given) | 19 µM (active) | – |
| CCCCCCCCCCCCCCC(=O)O | inactive | – |
| CN1CCC(=C2c3ccccc3CCc3cccnc32)CC1 | inactive | – |
| CCOc1ccccc1OCC | inactive | – |
| CCCc1ncc(C[n+]2ccccc2C)c(N)n1 | inactive | – |

| SMILES | Potency | activity change, negative = cytotoxic |
| --- | --- | --- |
| CCOC(=O)c1cnc2c(cnn2CC)c1NN=C(C)C | inactive | – |
| CC(C(=O)O)c1cccc(Oc2ccccc2)c1 (stereo not given) | inactive | – |
| CCNC(=O)[C@@H]1CCCN1C(=O)[C@H](CCCN=C(N)N)NC(=O)[C@H](CC(C)C)NC(=O)CNC(=O)[C@H](Cc1ccc(O)cc1)NC(=O)[C@H](CO)NC(=O)[C@H](Cc1c[nH]c2ccccc12)NC(=O)[C@H](Cc1cnc[nH]1)NC(=O)[C@@H]1CCC(=O)N1 ([pGlu]HWSYGLRP-NHEt) | inactive | – |
| CC[N+](C)(CC)CCOC(=O)C1c2ccccc2Oc2ccccc21 | inactive | – |
| C[C@H]1C[C@H]2[C@@H]3CCC4=CC(=O)C=C[C@]4(C)[C@H]3C(=O)C[C@]2(C)[C@@]1(O)C(=O)CO | inactive | – |
| CCC(C)(CN(C)C)OC(=O)c1ccccc1 (stereo not given) | inactive | – |
| CN1CCN(c2cc3c(nn2)Oc2ccccc2N3C)CC1 | – | 1.71% [at 15.8 µM] |
| OCCCCCO | inactive | – |
| CCN[C@@H]1C[C@H](N)[C@@H](OC2OC(CN)=CCC2N)[C@H](O)[C@H]1O[C@H]1OC[C@](C)(O)[C@H](NC)[C@H]1O (stereo not given in full) | – | 4.65% [at 0.29 µM] |
| C[N+](C)(C)CCCCCCCCCC[N+](C)(C)C | inactive | – |
| Nc1c2c(nc3c1CCC3)CCCC2 | inactive | – |
| CCOCC(C)O (stereo not given) | inactive | – |
| CC[N+](CC)(CC)CCOc1cccc(OCC[N+](CC)(CC)CC)c1OCC[N+](CC)(CC)CC | inactive | – |
| CCCCN1C=CN(C)C1 | – | 8.51% [at 15.8 µM] |
| COc1cc(-c2ccc(=O)[nH]n2)ccc1OC(F)F | inactive | – |
| C=CCCC(=O)O | inactive | – |
| CC(C#N)(CCC(=O)O)N=NC(C)(C#N)CCC(=O)O (stereo not given) | inactive | – |
| CN(C)CCCCCCN(C)C | inactive | – |

experiment: A CellTox Green Cytotoxicity Assay to monitor cytotoxicity in HEK293 cells - 0 hour (AID 1224869); settings: CellTox Green fluorescence; series mostly up to 76.8 µM
Procedure, shortened: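 Each value comes from one timepoint of a single continuous run in which HEK293 cells with CellTox Green were exposed to compound for up to 40 h at 37 C, dye fluorescence rising with cell death.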

| SMILES | outcome | cytotoxicity |
| --- | --- | --- |
| O=S(=O)(O)c1cc(O)c(O)c(S(=O)(=O)O)c1 | inactive | – |
| CCC1C(=O)OCC1Cc1cncn1C (stereo not given) | inactive | – |
| C[C@H]1[C@H](NC(=O)/C(=N/OC(C)(C)C(=O)O)c2csc(N)n2)C(=O)N1S(=O)(=O)O (stereo in doubt) | inactive | – |
| Nc1ccn([C@@H]2O[C@H](CO)[C@@H](O)C2O)c(=O)n1 (stereo not given in full) | inactive | – |
| CC1=NN(c2cc(S(=O)(=O)O)ccc2Cl)C(=O)C1N=Nc1ccccc1 (stereo not given) | inactive | – |
| O=S(=O)(O)c1cccc(S(=O)(=O)O)c1 | inactive | – |
| CCN[C@H]1C[C@H](C)S(=O)(=O)c2sc(S(N)(=O)=O)cc21 | inactive | – |
| NCCCC(N)(C(=O)O)C(F)F (stereo not given) | inactive | – |
| CCC(C(=O)NC(=O)NC(C)=O)c1ccccc1 (stereo not given) | inactive | – |
| CC(C)NNC(=O)c1ccncc1 | inactive | – |
| NCCCC[C@H](N[C@@H](CCc1ccccc1)C(=O)O)C(=O)N1CCC[C@H]1C(=O)O | inactive | – |
| CC1=CC(=O)[C@H]2C[C@@H]1C2(C)C | inactive | – |
| CN(C)C(=O)Oc1cccc([N+](C)(C)C)c1 | inactive | – |
| CC[C@H]1OC(=O)[C@H](C)[C@@H](O[C@H]2C[C@@](C)(OC)[C@@H](O)[C@H](C)O2)[C@H](C)[C@@H](O[C@@H]2O[C@H](C)C[C@H](N(C)C)[C@H]2O)[C@](C)(OC)C[C@@H](C)C(=O)[C@H](C)[C@@H](O)[C@]1(C)O | inactive | – |
| COC(=O)C1=C(C)NC(C)=C(C(=O)OC(C)C)C1c1cccc2nonc12 (stereo not given) | inactive | – |
| CCCCCCCCCCCCCCC(=O)O | inactive | – |
| CN1CCC(=C2c3ccccc3CCc3cccnc32)CC1 | inactive | – |
| CCOc1ccccc1OCC | inactive | – |
| CCCc1ncc(C[n+]2ccccc2C)c(N)n1 | inactive | – |

| SMILES | outcome | cytotoxicity |
| --- | --- | --- |
| CCOC(=O)c1cnc2c(cnn2CC)c1NN=C(C)C | inactive | – |
| CC(C(=O)O)c1cccc(Oc2ccccc2)c1 (stereo not given) | inactive | – |
| CCNC(=O)[C@@H]1CCCN1C(=O)[C@H](CCCN=C(N)N)NC(=O)[C@H](CC(C)C)NC(=O)CNC(=O)[C@H](Cc1ccc(O)cc1)NC(=O)[C@H](CO)NC(=O)[C@H](Cc1c[nH]c2ccccc12)NC(=O)[C@H](Cc1cnc[nH]1)NC(=O)[C@@H]1CCC(=O)N1 ([pGlu]HWSYGLRP-NHEt) | inactive | – |
| C[N+]1(C)[C@@H]2CC(OC(=O)[C@H](CO)c3ccccc3)C[C@H]1[C@@H]1O[C@@H]12 (stereo not given in full) | inactive | – |
| CC[N+](C)(CC)CCOC(=O)C1c2ccccc2Oc2ccccc21 | inactive | – |
| C[C@H]1C[C@H]2[C@@H]3CCC4=CC(=O)C=C[C@]4(C)[C@H]3C(=O)C[C@]2(C)[C@@]1(O)C(=O)CO | inactive | – |
| CCC(C)(CN(C)C)OC(=O)c1ccccc1 (stereo not given) | inactive | – |
| CN1CCN(c2cc3c(nn2)Oc2ccccc2N3C)CC1 | – | -3.85% [at 15.8 µM] |
| OCCCCCO | inactive | – |
| CCN[C@@H]1C[C@H](N)[C@@H](OC2OC(CN)=CCC2N)[C@H](O)[C@H]1O[C@H]1OC[C@](C)(O)[C@H](NC)[C@H]1O (stereo not given in full) | – | 3.58% [at 0.29 µM] |
| C[N+](C)(C)CCCCCCCCCC[N+](C)(C)C | inactive | – |
| Nc1c2c(nc3c1CCC3)CCCC2 | inactive | – |
| CCOCC(C)O (stereo not given) | inactive | – |
| CC[N+](CC)(CC)CCOc1cccc(OCC[N+](CC)(CC)CC)c1OCC[N+](CC)(CC)CC | inactive | – |
| CCCCN1C=CN(C)C1 | – | -3.75% [at 15.8 µM] |
| COc1cc(-c2ccc(=O)[nH]n2)ccc1OC(F)F | inactive | – |
| C=CCCC(=O)O | inactive | – |
| CC(C#N)(CCC(=O)O)N=NC(C)(C#N)CCC(=O)O (stereo not given) | inactive | – |
| CN(C)CCCCCCN(C)C | inactive | – |
